Screening data deposited in PubChem by National Center for Advancing Translational Sciences (NCATS).
DRD3 agonist: D3 dopamine receptor (human) agonism; P35462; D3R DiscoveRx beta-arrestin cells, luminescence, 90 min; max activation, %; 410,000 tested, 0.58% active; AID 652048; in the data active = max activation above about 30%; note: 0% is about no effect
Target sequence (P35462 whole entry, looked up): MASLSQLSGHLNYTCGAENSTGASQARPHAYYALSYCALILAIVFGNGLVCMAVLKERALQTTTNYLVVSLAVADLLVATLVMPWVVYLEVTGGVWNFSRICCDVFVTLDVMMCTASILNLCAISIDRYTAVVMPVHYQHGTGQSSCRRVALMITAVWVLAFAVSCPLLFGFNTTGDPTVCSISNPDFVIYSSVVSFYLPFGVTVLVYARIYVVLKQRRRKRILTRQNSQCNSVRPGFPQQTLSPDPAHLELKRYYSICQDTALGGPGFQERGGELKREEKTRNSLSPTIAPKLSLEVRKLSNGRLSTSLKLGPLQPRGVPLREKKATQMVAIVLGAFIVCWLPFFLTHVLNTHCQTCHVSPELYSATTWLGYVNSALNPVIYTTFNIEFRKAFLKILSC
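Cells at 1500/well, incubated overnight, then treated with pinned compounds (dopamine as control) for 90 min at 37 degrees C. DiscoveRx reagent added for 30 - 60 minutes at room temperature; luminescence read.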
D1 antagonist: human D1 dopamine receptor antagonism. P21728. HEK293 TREx D1 cells, calcium flux, dopamine EC80; stronger effect = lower value. activity change, negative = inhibition, % at 10 µM. 360,000 tested, 3.2% active. AID 504652; in the data active = activity change below about -30%; note: % is set by controls: 0 for no effect and ±100 for the full control effect
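Calcium flux readout: force-coupled, inducible Hek293 Trex D1 line, cells induced overnight at 30 C with tetracycline, dye-loaded 30–90 min at RT. Antagonism scored against EC80 dopamine challenge given 180 s after compound.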
D1 ag: agonists of human D1 dopamine receptor; P21728; HEK293 T-REx D1 cells, calcium flux, agonist mode; activation, % at 2 µM; 360,000 tested, 1% active; in the data active = activation above about 30%; note: 0% is about no effect
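Tetracycline-induced HEK293 TREx D1 cells, force-coupled to calcium signalling, were dye-loaded with a no-wash calcium kit. Compound was pin-added after a 10 s baseline. Fluorescence was read kinetically at 1 cycle/s for 180 s, with calcium rises flagged as agonism.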
DRD3 antagonist: blocks the human D3 dopamine receptor; P35462; D3R cells, DiscoveRx beta-arrestin luminescence, antagonist mode; stronger effect = lower value; max response, negative = inhibition, %; 360,000 tested, 2.5% active; in the data active = max response below about -50%; inconclusive = no clear call, values can overlap the other calls; note: % is set by controls: 0 for no effect and ±100 for the full control effect
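Cells plated overnight at 1500 cells/well, then exposed to library compounds with dopamine controls for 90 minutes at 37 degrees C. DiscoveRx reagent added for 30–60 minutes at room temperature; luminescence read, quantitative HTS format.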
D1 PAM: enhances dopamine response at the human D1 receptor; P21728; 360,000 tested, 0.036% active; HEK293 TREx D1 cells, calcium flux, dopamine EC20 potentiation; AID 504651; potentiation, % at 10 µM; in the data active = potentiation above about 30%; note: 0% is about no effect
An asterisk follows results filed as active. A selection: hits, their analogues and other compounds. The true share with any hit is near 6%.

For O=C(CCS(=O)(=O)c1cccc2nonc12)N1CCOCC1 the results were DRD3 agonist -4, D1 antagonist 27, D1 ag 1, DRD3 antagonist -25 and D1 PAM -1.
CCCOc1ccc(CNC(=O)c2ccc(C)c(-n3c(C)nc4cccnc43)c2)cc1 was read as DRD3 agonist 5, D1 antagonist -3, D1 ag 1 and D1 PAM -1.
For COc1ccc(C2C(C(=O)N3CCN(c4ccccc4)CC3)c3ccccc3C(=O)N2C)cc1 (centres undefined) the results were DRD3 agonist -4, D1 antagonist -41*, D1 ag -2, DRD3 antagonist 6 and D1 PAM -7.
`CCOC(=O)C1[C@H]2C(=O)N(C(C)c3ccc(OC)cc3)C[C@]23C=C[C@H]1O3` (some centres undefined) gave DRD3 agonist 1, D1 antagonist -41*, D1 ag 0, DRD3 antagonist 23 and D1 PAM 2.
Screening NC(=S)N/N=C\c1ccccc1OCc1ccccc1 returned DRD3 agonist -5, D1 antagonist -13, D1 ag 1, DRD3 antagonist -54* and D1 PAM -4.
Brc1cccc(CN2CCN(c3ncccn3)CC2)c1 was read as DRD3 agonist 4, D1 antagonist -8, D1 ag 3, DRD3 antagonist -13 and D1 PAM 3.
Screening CCc1ccc(Nc2nc3ccccc3c3nnc(C)n23)cc1 returned DRD3 agonist 9, D1 antagonist -2, D1 ag 3 and D1 PAM -2.
NS(=O)(=O)c1ccc(CCNC(=O)c2ccc(Cl)nc2)cc1 was read as DRD3 agonist -12, D1 antagonist 2, D1 ag 3, DRD3 antagonist -17 and D1 PAM -1.
`CC(=O)NC(c1cc(Cl)c2cccnc2c1O)C1CC1` (centres undefined) gave D1 antagonist -55*, D1 ag 4 and D1 PAM 4.
For CSc1ccc(CN(C)C(=O)c2cc(S(=O)(=O)NCc3ccccc3)ccc2C)cc1 the results were DRD3 agonist -5, D1 antagonist 5, D1 ag 3, DRD3 antagonist 13 and D1 PAM -13.
`CN1CCCN=C1/C=C/c1cccs1` gave DRD3 agonist 0, D1 antagonist 0, D1 ag 1, DRD3 antagonist -58* and D1 PAM -1.
`CCN(CC)c1ccc(NC(=O)c2ccc3c(c2)OCO3)c(C)c1` gave DRD3 agonist -1, D1 antagonist -41*, D1 ag 4, DRD3 antagonist 9 and D1 PAM -6.
`CN(C)CCCN(C(=O)COc1ccc(Cl)cc1)c1nc2c(F)cccc2s1` gave DRD3 agonist 5, D1 antagonist 7, D1 ag 2, DRD3 antagonist 0 and D1 PAM -1.
`O=C1Nc2cc(C(=O)NCCCN3CCCC3)ccc2S/C1=C/c1cccc(Cl)c1` gave DRD3 agonist -2 and DRD3 antagonist -59*.
`COc1ccccc1N1CCN(CC(O)COc2ccc(Cl)c(C)c2)CC1` (centres undefined) gave DRD3 agonist -23, D1 antagonist -31*, D1 ag 13 and D1 PAM -5.
O=C(O)/C=C\C(=O)Nc1ccc(Oc2ccccc2)cc1 was read as DRD3 agonist 2, D1 antagonist -63*, D1 ag 0, DRD3 antagonist 25 and D1 PAM -6.
For Cc1cc2c(cc1[N+](=O)[O-])NC(CNC(C)C)CC2 (centres undefined) the results were DRD3 agonist -7, D1 antagonist 17, D1 ag 3, DRD3 antagonist -83* and D1 PAM -8.
`CC1CCN(CC(O)COCCOc2ccc(Br)cc2)CC1` (centres undefined) gave DRD3 agonist -3, D1 antagonist -11, D1 ag 16, DRD3 antagonist 21 and D1 PAM -6.
COc1ccc(NC(=O)c2ccc(NC(=O)CSc3nc(N)cc(=O)[nH]3)cc2)cc1 was read as DRD3 agonist 2, D1 antagonist -45*, D1 ag 2, DRD3 antagonist 0 and D1 PAM -2.
CCCCCCCCC#Cc1nc(C)ccc1OC was read as DRD3 agonist 65* and DRD3 antagonist 15.
For COc1ccc2ccccc2c1CNC(C)CCc1ccccc1 (centres undefined) the results were DRD3 agonist -16, D1 antagonist 27, D1 ag 7, DRD3 antagonist inconclusive and D1 PAM -4.
For CCOc1cccc(OCCCNCCCOC)c1 the results were DRD3 agonist -5, D1 antagonist 12, D1 ag 1, DRD3 antagonist -59* and D1 PAM -3.
`O=C(CCCc1c[nH]c2ccccc12)NCCc1c[nH]c2ccccc12` gave DRD3 agonist -5, D1 antagonist -10, D1 ag 3, DRD3 antagonist -19 and D1 PAM -4.
Screening O=C(Nc1cc(C(F)(F)F)ccc1Cl)c1cnn(-c2ccccc2)c1-n1cccc1 returned DRD3 agonist 55*, D1 antagonist 3, D1 ag 9 and D1 PAM 1.
Screening CCOC(=O)c1sc(=S)[nH]c1C returned DRD3 agonist 2 and DRD3 antagonist -52*.
Screening Cc1cccc2c1-c1sc(C(=O)Nc3cccnc3)cc1CO2 returned DRD3 agonist 4, D1 antagonist -22, D1 ag 1, DRD3 antagonist 7 and D1 PAM -19.
Screening COc1ccccc1CNC(=O)C(Cc1ccccc1)NS(=O)(=O)c1ccc2c(c1)CCN2C(C)=O (centres undefined) returned DRD3 agonist 1, D1 antagonist 6, D1 ag 4 and D1 PAM 1.
`CCCOc1ccc(-c2nnn(CC(=O)N3CCC(C)CC3)n2)cc1` gave DRD3 agonist 12, D1 antagonist -3, D1 ag 2, DRD3 antagonist 8 and D1 PAM -5.
`O=C(NCCN1CCOCC1)c1csc2c1CCCCC2` gave DRD3 agonist 16, D1 antagonist -1, D1 ag 1, DRD3 antagonist -52* and D1 PAM 14.
